From ChEMBL document CHEMBL1157539, “Thousands of chemical starting points for antimalarial lead identification” (Nature, 2010)

Key:
Type in all cases: functional
Plasmodium falciparum [1] = test: GSK_TCMDC: Inhibition of Plasmodium falciparum 3D7 in whole red blood cells, using parasite LDH activity as an index of growth. Test compounds present at 2uM
Plasmodium falciparum [2] = test: GSK_TCMDC: Inhibition of Plasmodium falciparum Dd2 in whole red blood cells, using parasite LDH activity as an index of growth. Test compounds present at 2uM
HepG2 = test: GSK_TCMDC: Percent inhibition of human HepG2 cell line. Test compounds present at 10uM.

SMILES | Inhibition (Plasmodium falciparum [1]) [%] | Inhibition (Plasmodium falciparum [2]) [%] | Inhibition (HepG2) [%]
Cl.Cl.N=C(N)c1ccc(-c2cc(-c3cccc(C(=N)N)c3)on2)cc1 | 96 | 45 | 7
N#Cc1ccc(CN2CCCN(c3ccc(NC(=O)c4ccc(F)cc4)cc3)CC2)cc1.O=C(O)C(F)(F)F | 90 | 61 | 12
Cc1cc2nc(-c3ccc(C(=O)NCc4cccc(C(F)(F)F)c4)cc3)[nH]c2cc1C | 98 | 34 | 4
CN(C)CCn1c(=N)n(CC(O)c2ccc(Cl)c(Cl)c2)c2ccccc21.Cl (stereo unspecified) | 99 | 6 | 20
Cc1cc(C(=O)Nc2ccc3c(c2)CCN3C2CCN(Cc3cccc4cc[nH]c34)C2)no1 (stereo unspecified) | 97 | 96 | 0
Nc1nc(N)c2c(ccc3c2ccn3C2C=CCCC2)n1 (stereo unspecified) | 94 | 65 | 68
O=C(/C=C/c1ccc(Cl)c(Cl)c1)N1CCN(C(=O)Nc2ccc(F)c(Cl)c2)CC1 | 97 | 87 | 19
O=C(Nc1ccc(-c2cccc(-c3nc4cc(F)ccc4[nH]3)c2)cc1)Nc1ccc(F)c(F)c1F | 100 | 98 | 70
NC(=O)c1ccccc1OCC(=O)Nc1cccc(-c2cccc(-c3nc4ccccc4[nH]3)c2)c1 | 88 | 46 | 23
CCn1ccc2c(N3CCCS3(=O)=O)cc(C(=O)N[C@@H](Cc3ccccc3)[C@H](O)CNC(C)(C)CCCC(C)C)cc21 | 97 | 98 | 8
COc1cccc(CCN(Cc2ccccc2-c2ccc(CNC3CC(C)(C)NC(C)(C)C3)cc2)C(=O)NC2CCCCC2)c1.Cl | 100 | 99 | 97
Brc1cccc(Nc2nccc(Nc3ccc(Oc4ccccc4)cc3)n2)c1.Cl | 89 | 5 | 0
CNC(=O)/C=C/c1cc(NC(=O)Nc2ccnc3c(Br)cccc23)ccc1OC | 95 | 68 | 12
COc1ccc2nccc(NCC3(O)CCC(NCc4cc5c(cn4)OCCO5)CC3)c2n1.Cl (stereo unspecified) | 99 | 23 | 15
CC1(C)NC(N)=NC(=N)N1OCc1ccc(-c2ccccc2)cc1 | 95 | 97 | 64
CC(C)N1CCC(NCc2ccc(-c3ccc(Cl)cc3)cc2)CC1 | 99 | 48 | 50
O=C(NCCNc1ccnc2cc(Cl)ccc12)c1ccccc1F | 99 | 98 | 30
CCOc1c(C)cc(C(F)(F)F)cc1CNCCCNc1cc(=O)c2ccccc2[nH]1.Cl | 97 | 1 | 0
O=C(O)C(F)(F)F.c1cc(-c2ccc(CN3CCCC3)cc2)cc(-c2nc3ccccc3[nH]2)c1 | 100 | 52 | 25

SMILES | Inhibition (Plasmodium falciparum [1]) [%] | Inhibition (Plasmodium falciparum [2]) [%] | Inhibition (HepG2) [%]
CC(C)c1ccc(NC(=O)N[C@H]2CCN(CCCCCNC(=O)/C=C/c3ccc(Cl)c(Cl)c3)C2)cc1 | 100 | 14 | 56
COCCNCc1ccc(-c2ccc(CNc3ccc4ncccc4c3)cc2)cc1.O=C(O)C(F)(F)F | 85 | 4 | 41
O=C(/C=C/c1ccc(Cl)c(Cl)c1)NCCCCN1CCCN(C(=O)Nc2ccc(Cl)c(Cl)c2)CC1 | 96 | 1 | 22
Cc1cccnc1CNc1nccc2c(C)c(C)[nH]c12.Cl | 100 | 28 | 27
Cc1ccc(C(=O)Nc2ccc(C)c(OC3CCN(Cc4ccco4)C3)c2)cc1.O=C(O)C(F)(F)F (stereo unspecified) | 90 | 49 | 10
O=C(CCNc1ccnc(NCCc2ccc(F)cc2)n1)Nc1ccccc1.O=C(O)C(F)(F)F | 95 | 10 | 9
CCCNC[C@@H](O)[C@H](Cc1ccccc1)NC(=O)c1cc2c3c(c1)c(CC)cn3CCS(=O)(=O)N2C | 97 | 98 | 0
Br.CCSc1ccccc1CON1C(=N)N=C(N)NC1(C)C | 96 | 10 | 62
CC(=O)c1nccc(C)c1N | 92 | 0 | 10
CN(C)Cc1cccc(-c2ccc(NC(=O)c3ccc4c(=O)n(CC5CCCO5)cnc4c3)cc2)c1 (stereo unspecified) | 97 | 14 | 28
Cc1onc(-c2ccccc2)c1-c1nc(NCc2ccccc2Cl)no1 | 99 | 92 | 2
COc1ccc(CCN(C)CCCN2CCC(NC(=O)c3cccc4c(=O)c5ccccc5sc34)CC2)cc1OC.O=C(O)C(=O)O | 97 | 79 | 67
COc1cccc(NC(=O)Cn2c(C)c(C#N)c3ccccc32)c1 | 100 | 100 | 16
CC1CCN(CC[C@H]2CCCN2S(=O)(=O)c2cccc(NC(=O)c3ccc(-c4ccc(Cl)cc4)o3)c2)CC1 | 100 | 65 | 45
O=C(/C=C/c1ccc(Cl)c(Cl)c1)NCCCCCN1CCCC(C(=O)Nc2ccc(Cl)cc2)C1 (stereo unspecified) | 98 | 0 | 35
O=C(NC1CCCCC1)N(Cc1cccc(-c2ccc(CNC3CCCC3)cc2)c1)C1CCN(Cc2ccccc2)CC1.O=C(O)C(F)(F)F | 98 | 89 | 37
FC(F)(F)c1ccc2nccc(NCc3ccccc3)c2c1 | 93 | 56 | 18
O=C(Nc1ccc(OC2CCN(Cc3ccc(F)cc3)CC2)cc1)c1cccs1.O=C(O)C(F)(F)F | 84 | 52 | 6
Cc1cccc2nc(-c3cccc(-c4ccc(NC(=O)Nc5ccc(F)c(F)c5F)cc4)c3)[nH]c12 | 100 | 100 | 61

SMILES | Inhibition (Plasmodium falciparum [1]) [%] | Inhibition (Plasmodium falciparum [2]) [%] | Inhibition (HepG2) [%]
COc1ccc(-c2cccc(NC(=O)c3ccc(C#N)cc3)c2)cc1CN1CCN(C)CC1.O=C(O)C(F)(F)F | 93 | 2 | 24
OCc1c(Cl)cc(Cl)cc1CNCCCNc1nc2ccccc2[nH]1 | 100 | 2 | 0
COc1cccc(C(NC(=O)c2ccccc2)c2ccc3cccnc3c2O)c1 (stereo unspecified) | 89 | 41 | 52
Cl.NC(=O)c1cnc2cc(-c3ccoc3)ccc2c1Nc1ccc(NC(=O)Nc2ccccc2Cl)cc1 | 100 | 76 | 39
CCCNC(=O)Nc1cc2cc(-c3ccc(CN4CCCC4)cc3)ccc2n2c(C)nnc12 | 93 | 11 | 67
Cn1cncc1-c1cc2c(Nc3ccc(OCc4ccccc4)cc3)ncnc2cn1 | 99 | 75 | 0
O=C(Nc1ccc(N2CCCN(Cc3cccc(F)c3)CC2)cc1)c1ccccc1.O=C(O)C(F)(F)F | 95 | 95 | 25
c1ccc2c3c(ccc2c1)Sc1c(ccc2ccccc12)N3 | 92 | 31 | 0
CCOc1ccc(C(=O)Nc2cc(Br)c3c(c2)CNCC3)cc1Cl.Cl | 92 | 8 | 13
COc1cc(NC(=O)N2CCc3cc(OC)c(OCCN4CCCCC4)cc32)cc(C(F)(F)F)c1.O=C(O)C(=O)O | 93 | 10 | 9
CCN(CC)c1nc(-c2ccccc2)cc(-c2ccccc2)c1C#N | 100 | 66 | 0
O=C(NC1CCN(CCN2CCC(c3c[nH]c4ccccc34)CC2)CC1)c1ccc(-c2ccc(C(F)(F)F)cc2)cc1 | 99 | 100 | 100
N#Cc1ccc(N/C(=N\c2ccc(-c3ccccc3)cc2)NCc2cccnc2)c(O)c1 | 100 | 46 | 2
COC(=O)c1cccc(NC(=O)NC2CCN(c3ccnc(Nc4ccc(F)cc4)n3)C2)c1 (stereo unspecified) | 100 | 83 | 5
Cl.O=c1cc(NCCCNCc2ccc(Cl)c(Cl)c2)[nH]c2ccc(Cl)cc12 | 100 | 54 | 11
Cc1cccc2nc(-c3ccc(-c4ccc(CNCc5cccc(N)c5)cc4)s3)[nH]c12.O=C(O)C(F)(F)F | 100 | 78 | 10
O=C(/C=C/c1ccc(C(F)(F)F)cc1)N1CCc2cc3nccc(N4CCN5CCC[C@H]5C4)c3cc21 | 86 | 21 | 0
COC(=O)c1ccc(CN2CCC(N(Cc3cccc(Oc4ccccc4)c3)S(=O)(=O)c3ccc(NC(C)=O)cc3)CC2)cc1 | 82 | 86 | 0
Cl.O=C1c2ccccc2CN1CCCN1CCC(Oc2ccc(F)cc2)CC1 | 97 | 1 | 14
